The text below walks through data of PubChem BioAssay (EPA / NIEHS).

The source made the active and inactive calls. How the source made its calls: active means hit-call score of the fitted dose curve at least 0.9, where 1 is the maximum; inactive means score below 0.9.

This assay can be described thus: IUF_NPC2c_oligodendrocyte_migration_120hr: Leibniz Research Institute for Environmental Medicine (IUF) 120-hour Neural Progenitor Cell Migration Assay for Oligodendrocyte Migration (NPC2c) (AID 2284297). The protocol: IUF_NPC2-5 is a cell-based, multiplexed assay that uses hNPC, a human primary neural progenitor cells, with measurements taken at 72 or 120 hours after chemical dosing in a 96-well plate. Human neural progenitor cells (hNPC) are generated from human fetal brain cortex at gestational week (GW) 16-19. In the neural progenitor cell migration and differentiation assay (NPC2-5), hNPCs grown as spheres are plated on an extracellular matrix and migrate and differentiate out of the sphere core. The processes radial glia migration, neuronal and oligodendrocyte migration as well as neuronal differentiation, neuronal morphology and oligodendrocyte differentiation are studied using automated phase contrast imaging and automated fluorescence imaging in combination with high content image analysis. In parallel, the cell viability is assessed using an alamar blue viability assay and the cytotoxicity using a lactate dehydrogenase dependent membrane integrity assay.IUF_NPC2b_oligodendrocyte_migration_120hr is one of 12 assay components measured from the IUF_NPC2-5 assay. Oligodendrocyte migration distance at 120 hr is the mean distance of all oligodendrocytes from the edge of the sphere core to each individual oligodendrocyte (see IUF_NPC5_oligodendrocyte_differentiation_120hr). Oligodendrocyte migration is normalized to radial glia migration distance at 120 hr.Data from the IUF_NPC2c_oligodendrocyte_migration_120hr component was analyzed at the endpoint IUF_NPC2c_oligodendrocyte_migration_120hr in the positive analysis fitting direction relative to DMSO as the negative control and baseline of activity. Using a type of migration reporter, gain or loss-of-signal activity can be used to understand developmental effects.
Culture protocol: After the cell expansion period the cells are cultured for up to four weeks in which they are passaged every week as described in 3.6. Between one to three days after passaging spheres at a size of 0.3 mm are picked for the test method. For the assessment of neural progenitor cell migration and differentiation, the spheres are plated on poly-D-lysine/laminin coated 96-well flat bottom plates in differentiation medium (N2) to initiate migration and differentiation. Thereby one 0.3 mm big sphere is plated in the middle of a well. The differentiation medium consists of DMEM and Ham's F12 at a ratio of 3 to 1 supplemented with 1% N2 and 1% penicillin and streptomycin. Within 5 days NPCs radially migrate out of the sphere core and differentiate into radial glia cells (nestin positive), neurons (TUBB3 positive), oligodendrocytes (O4 positive) and astrocytes (GFAP positive). Cultivation during the test method is performed at 37C and 5% CO2 at a ph of 7.2-7.6.Exposure: 0.3 mm big hNPC are plated in the already prepared test conditions. Exposure starts at day 0 of differentiation and is continued over five days of differentiation until the experiment is terminated. Cells are fed with fresh medium at day 3 of differentiation. Therefore, half of the test condition solution (e.g. solvent control or compound dilution) is replaced by freshly prepared test condition solution.Test Method: Migration distance and cytotoxicity is determined after 72 hours based on brightfield images of each well. The assay is terminated by the assessment of cell viability and cytotoxicity as well as cell fixation after 120 h. Immunocytochemistry is performed for Hoechst positive nuclei, TUBB3 positive neurons and O4 positive oligodendrocytes. On the ICC images, migration after 120 hours, neuronal and oligodendrocyte number, neuronal morphology and neuron/oligodendrocyte specific migration is assessed. immunocytochemical staining (ICC) generates an image for each sphere. The plates are scanned using an automated high content imaging device and all nuclei and their positions are determined automatically based on their intensity and size. Images are imported to the Omnisphero software to run the image analysis that measures the following endpoints. […]
For the compound `O=[N+]([O-])/N=C1\NCCN1Cc1ccc(Cl)nc1`, the call was inactive. Still for that read-out and setting: to `CC1(C)C(C=C(Cl)Cl)C1C(=O)OC(C#N)c1ccc(F)c(Oc2ccccc2)c1` (stereo not drawn) belongs “inactive”; to `O=S1OCC2C(CO1)C1(Cl)C(Cl)=C(Cl)C2(Cl)C1(Cl)Cl` (stereo not drawn), “inactive”; to `COP(=S)(OC)Oc1ccc([N+](=O)[O-])cc1`, “inactive”.

Turning to `CCC(C)(C)C(=O)OC1=C(c2ccc(Cl)cc2Cl)C(=O)OC12CCCCC2`, the compound was classed as inactive. As to `CC(C)N(C(=O)COc1nnc(C(F)(F)F)s1)c1ccc(F)cc1`, the compound was called inactive. On the same count and under the same terms, to `CC1(c2ccc(Oc3ccccc3)cc2)OC(=O)N(Nc2ccccc2)C1=O` (stereo not drawn) belongs “inactive”; to `O=C(O)COc1ccc(Cl)cc1Cl`, “inactive”. As for `COP(=O)(OC)OC=C(Cl)Cl`, the AC50 – broadly, the midpoint of the concentration-response curve, whichever way the signal moves – is 38.2 µM (active). Regarding `O=S(=O)(O)C(F)(F)C(F)(F)C(F)(F)C(F)(F)C(F)(F)C(F)(F)C(F)(F)C(F)(F)F`, the compound was classed as inactive. Take `CNC(=O)CSP(=S)(OC)OC`: the result was inactive. In the case of `O=C(O)C(F)(F)C(F)(F)C(F)(F)C(F)(F)C(F)(F)C(F)(F)C(F)(F)F`, the compound was called inactive.

In the case of `CC[C@H](C)[C@H]1O[C@]2(C=C[C@@H]1C)C[C@@H]1C[C@@H](C/C=C(\C)[C@@H](O[C@H]3C[C@H](OC)[C@@H](O[C@H]4C[C@H](OC)[C@@H](O)[C@H](C)O4)[C@H](C)O3)[C@@H](C)/C=C/C=C3\CO[C@@H]4[C@H](O)C(C)=C[C@@H](C(=O)O1)[C@]34O)O2` (tested in a mixture with another compound), the result was inactive.
